TGFb inhibitor = qHTS for Inhibitors of TGF-b. HepG2 CAGA-GFP TGF-b/SMAD3 reporter, GFP fluorescence, 18 h; TGF-beta stimulated, 500 pg/mL final. Potency, µM (doses to about 46.1 µM), most hits filed as inhibitors. hit rate 1.2% among 410,000; also: nearly all actives have a fitted effect of over 65% in size
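Inhibition of TGF-beta-driven CAGA-GFP reporter expression in HEPG2 cells is measured by cellular GFP fluorescence after 18 h stimulation with 500 pg/mL recombinant TGF-beta in 1% FBS medium at 37 degrees C.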
IL-1B inflam inh = qHTS for Inhibitors of Inflammasome Signaling: IL-1-beta AlphaLISA Primary Screen. THP-1 LPS/ATP IL-1B secretion, AlphaLISA, 16 h; stronger effect = lower value. activity change, % at 57.5 µM. hit rate 4.7% among 360,000. AID 743279, 2014; in the data active = activity change below about -50%; inconclusive = mostly about -30% to -49%
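THP-1 cells pretreated 1 hr with compounds (up to 57.5 uM final), then stimulated with LPS (250 ng/mL final) plus ATP (1.25 mM final); secreted IL-1B measured by AlphaLISA after 16 hr, decreased signal indicating inhibition.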
HepG2 viability = qHTS for Inhibitors of TGF-b: Cytotox Counterscreen; HepG2 CAGA-GFP viability, ATP luminescence, 18 h; Potency, µM (doses to about 46.1 µM), usual class: cytotoxic; hit rate 0.76% among 410,000
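HepG2 CAGA-GFP cells (1000/well, DMEM with 1% FBS) received compound, then TGF-beta at 500 pg/mL final, and were incubated 18 hours at 37 degrees C. Viability was read by CellTiter-Glo luminescence. Media-only wells were set as complete cell-killing and DMSO as no toxicity.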
ATXN viability = Viability Counterscreen for Primary qHTS for Inhibitors of ATXN expression; S2 cells (HEK-293 line with an ATXN2-luciferase reporter) viability, CellTiter-Fluor protease fluorescence, 24 h; Potency, µM (titrated, usually from 56.7 µM), actives largely listed as cytotoxic; hit rate 0.49% among 400,000; AID 651635, 2014; also: nearly all actives have a fitted effect of over 40% in size
ATXN2 expr inh = Primary qHTS for Inhibitors of ATXN expression; HEK-293 ATXN2-luciferase reporter, luminescence, 24 h; Potency, µM (titrated, usually from 57 µM), hits mostly inhibitors; hit rate 0.72% among 360,000; also: nearly all actives have a fitted effect of over 55% in size
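ATXN2-luciferase reporter cells (luciferase flanked by upstream and downstream ATXN2 gene portions) were treated 24 h at 37 °C with compounds at up to 57 uM. SteadyGlo luminescence gave expression; GF-AFC fluorescence gave viability.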
Hits are given with their value; – = inactive; ? = inconclusive; · = not tested or not shown; ! = not confirmed by another sample. An excerpt weighted towards active compounds, which were near 5.7% of everything screened. Unless noted, calls follow the shape of the dose curve; as a rule, active = well fitted curve in the direction sought with a large enough effect; inconclusive = small, poorly fitted or top-dose-only effect, or another doubt; inactive = no such curve, though single readings can be large; an effect the other way counts as inactive or inconclusive.

SMILES | TGFb inhibitor | IL-1B inflam inh | HepG2 viability | ATXN viability | ATXN2 expr inh
CCOC(=O)[C@]12Cc3ccccc3[C@H]1N(C)C(=O)c1cc(OC)ccc12 | · | -116 | · | · | ?
CCc1ccc(CNC(=O)c2ccc3c(c2)N=C(C)c2cc(C)ccc2S3)cc1 | ? | · | – | ? | –
Cc1ccc(NC(=O)CN2C(=O)CN=C(c3ccccc3)c3cc(Cl)ccc32)cc1 | ? | -66 | – | ? | ?
CC(=O)OC1N=C(c2ccccc2)c2cc(Br)ccc2NC1=O (configuration not stated) | – | – | – | – | –
COc1ccc(C2C=C(c3ccccc3)Nc3nc(NC(=O)/C=C/c4ccccc4Cl)nn32)cc1 (configuration not stated) | ? | · | – | – | ?
COCCCNC(=O)Cn1cc(/C=C2\C(=O)NC(=O)N(c3ccccc3F)C2=O)c2ccccc21 | ? | -82 | – | – | –
CCCOc1ccc(C(=O)CCC(=O)NNC(=O)c2ccncc2)cc1 | ? | – | – | ? | –
COc1cc2c(cc1OC)C(C(=O)N1CCC3(CC1)OCCO3)C(c1ccccc1F)N(C)C2=O (configuration not stated) | – | – | – | – | –
CCCc1[nH][nH]c(=O)c1C(c1ccc(Cl)cc1)C(C#N)C#N (configuration not stated) | – | -83 | – | ? | –
CCc1ccccc1NC(=O)C(CC)Oc1ccccc1-c1nnc(-c2ccccc2)o1 (configuration not stated) | – | · | – | ? | ?
Cc1oc(-c2ccc(Cl)cc2)nc1CN1C(=O)CN=C(c2ccccc2)c2ccccc21 | 20µM | · | – | ? | ?
CCOC(=O)[C@]12Cc3ccccc3[C@H]1N(C(C)C)C(=O)c1cc(OC)ccc12 | · | -116 | · | · | ?
Oc1cc(Cl)ccc1Oc1ccc(Cl)cc1Cl | 18µM | -70 | – | 40µM! | 40µM!
COP(=O)(OC)[C@@H](O)C(Cl)(Cl)Cl | · | · | · | – | ·
Cc1cccc2c1=NC(=O)/C(=C/c1c(O)[nH]c(=O)[nH]c1=O)C=2 | – | – | – | – | –
Cc1c(N)nc([C@H](CC(N)=O)NC[C@@H](N)C(N)=O)nc1C(=O)N[C@H](C(=O)N[C@@H](C)[C@H](O)[C@@H](C)C(=O)N[C@@H](C(=O)NCCc1nc(-c2nc(C(=O)NCCC[S+](C)C)cs2)cs1)[C@@H](C)O)C(O[C@H]1O[C@H](CO)[C@H](O)[C@@H](O)[C@@H]1O[C@H]1O[C@H](CO)[C@@H](O)[C@H](OC(N)=O)[C@H]1O)c1cnc[nH]1 (some centres not stated) | · | · | · | · | 14µM
CCOP(=O)(OCC)C(C)NC(=O)N(CCCl)N=O (configuration not stated) | · | · | · | · | –
CCOC(=O)C1C(=O)NC2(C)CC1c1cc(OC)ccc1O2 (configuration not stated) | – | – | – | – | –
CCOC(=O)[C@]12Cc3c(cc(OC)c(OC)c3OC)[C@H]1N(C)C(=O)c1cc(OC)ccc12 | · | -74 | · | · | 11µM
COC(=O)C12CCc3cc(OC)ccc3C1=CC(=O)C2 (configuration not stated) | – | – | – | – | ·
CN(C)c1ccc(NC(=O)CN2C(=O)CN=C(c3ccccc3)c3cc(Cl)ccc32)cc1 | – | -62 | – | ? | ?
Cc1cc(/C=C/c2cccc3sc(C)[n+](CCCCI)c23)ccc1N(CCCl)CCCl | ? | · | – | · | ·
C[C@@H]1[C@@H]2Cc3ccc(O)cc3[C@@]1(C)CCN2CCc1ccccc1 | · | · | · | – | ·
CC(=O)OC1N=C(c2ccccc2Cl)c2cc(Br)ccc2NC1=O (configuration not stated) | – | -71 | – | – | –
CN(C)c1ccc(NC(=O)CN2C(=O)CN=C(c3ccccc3)c3ccccc32)cc1 | – | ? | – | – | –
Cc1ccc(C(=O)c2cn(CC(=O)Nc3ccc(C(C)C)cc3)c3nc(C)ccc3c2=O)cc1 | – | · | – | ? | –
O=c1[nH]c(=S)[nH]c(O)c1/C=C1/C=c2ccccc2=N1 | 13µM | -99 | – | – | –
CC(=O)Nc1ccc(S(=O)(=O)N(C)CCOCc2ccccc2)cc1 | – | – | – | – | –

Screening data: PubChem BioAssay, National Center for Advancing Translational Sciences (NCATS)
